PubChem BioAssay AID1159580 (chemical genetic matrix, 2015)
Out of some 5,500 compounds screened, about 2,000 (36%) were called active. Another 18% or so got no clear call; they are omitted. No stated cut-off is given here; in the data, active means normalized growth mostly below about 0.91 (no sharp cut-off); inconclusive means no clear call, values can overlap the other calls; inactive means mostly above about 0.92. This is one part of the list.

Assay: chemical genetic growth profiling, strain panel (AID 1159580);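 further: tested at 20 µM; growth read once vehicle control cultures reached saturation at 30 °C; 1 = growth at the plate median or of vehicle wells; lower values mean less growth of the strain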
Conditions: S. cerevisiae deletion strains, growth OD
[1] = locus YHR030C, strain SLT2, hits give low values
[2] = locus YHR079C, strain IRE1, hits give low values
[3] = locus YJL095W, strain BCK1, hits give low values
[4] = locus YJR066W, strain TOR1, hits give low values
[5] = locus YLR113W, strain HOG1, hits give low values
[6] = locus YNL183C, strain NPR1, hits give low values
[7] = locus YOR231W, strain MKK1, hits give low values
[8] = locus YPL256C, strain CLN2, hits give low values

Measured: normalized growth

O=C(CNC(=O)c1ccc(Cl)cc1)NO
inactive: locus YAL021C, strain ccr4, hits give low values 1.01 | locus YAL026C, strain drs2, hits give low values 1.01 | locus YAL030W, strain snc1, hits give low values 1.01 | locus YBL061C, strain skt5, hits give low values 1.01 | locus YBR009C, strain hhf1, hits give low values 1.01 | locus YBR023C, strain chs3, hits give low values 1.02 | locus YBR171W, strain sec66, hits give low values 1.02 | locus YBR231C, strain swc5, hits give low values 1.01 | locus YBR279W, strain paf1, hits give low values 1.01 | locus YCL011C, strain gbp2, hits give low values 1.01 | locus YCL016C, strain dcc1, hits give low values 1.02 | locus YCL061C, strain MRC1, hits give low values 1 | locus YCL069W, strain vba3, hits give low values 1.01 | locus YCR088W, strain abp1, hits give low values 1.01 | locus YDL005C, strain med2, hits give low values 1.02 | locus YDL040C, strain nat1, hits give low values 1.01 | locus YDR001C, strain nth1, hits give low values 1 | locus YDR069C, strain doa4, hits give low values 1.01 | locus YDR137W, strain rgp1, hits give low values 1.03 | locus YDR159W, strain sac3, hits give low values 1.01 | locus YDR195W, strain ref2 0.972 | locus YDR297W, strain sur2, hits give low values 1.04 | locus YDR334W, strain swr1, hits give low values 1.02 | locus YDR335W, strain msn5, hits give low values 1.02 | locus YDR392W, strain spt3, hits give low values 1 | locus YEL003W, strain gim4, hits give low values 1.01 | locus YEL037C, strain rad23, hits give low values 1.04 | locus YEL061C, strain CIN8 (second series), hits give low values 1.01 | locus YER015W, strain faa2, hits give low values 1.01 | locus YER016W, strain bim1, hits give low values 1.02 | locus YER111C, strain swi4, hits give low values 1.01 | locus YER155C, strain BEM2 (second series), hits give low values 1.03 | locus YFR010W, strain ubp6, hits give low values 1.02 | locus YGL167C, strain pmr1, hits give low values 1.01 | locus YGL173C, strain kem1, hits give low values 1.02 | locus YGL227W, strain vid30, hits give low values 1.01 | locus YGL240W, strain doc1, hits give low values 1.01 | locus YGL253W, strain hxk2, hits give low values 1.01 | locus YHR013C, strain ard1, hits give low values 1.04 | locus YHR027C, strain rpn1, hits give low values 1.01 | [1] 1.02 | [2] 1.03 | locus YHR142W, strain chs7, hits give low values 0.997 | locus YJL092W, strain hpr5, hits give low values 1.01 | locus YJL095W, strain BCK1 (second series), hits give low values 1 | [3] 1.06 | locus YJL115W, strain asf1, hits give low values 1.02 | locus YJL129C, strain trk1, hits give low values 1.03 | locus YJL154C, strain vps35, hits give low values 1.02 | locus YJL164C, strain tpk1, hits give low values 1.01 | locus YJL166W, strain qcr8, hits give low values 1.01 | locus YJL187C, strain SWE1, hits give low values 1.01 | [4] 0.941 | locus YKL160W, strain elf1, hits give low values 1.01 | locus YKR026C, strain gcn3, hits give low values 0.992 | locus YKR091W, strain srl3, hits give low values 1.01 | locus YLL001W, strain dnm1, hits give low values 1.03 | locus YLL026W, hits give low values 1.01 | locus YLL041C, strain sdh2, hits give low values 1.02 | locus YLR027C, strain aat2, hits give low values 1.01 | [5] 1.04 | locus YLR221C, strain rsa3, hits give low values 1.01 | locus YLR258W, strain gsy2, hits give low values 1.02 | locus YLR262C, strain YPT6 (second series), hits give low values 1.03 | locus YLR320W, strain mms22, hits give low values 1.01 | locus YLR342W, strain FKS1, hits give low values 1.01 | locus YLR357W, strain rsc2, hits give low values 1.02 | locus YLR370C, strain arc18, hits give low values 1.01 | locus YLR384C, strain iki3, hits give low values 1.02 | locus YML120C, strain ndi1, hits give low values 1.01 | locus YMR058W, strain fet3, hits give low values 1.01 | locus YMR125W, strain sto1, hits give low values 1.01 | locus YMR129W, hits give low values 1.01 | locus YMR205C, strain PFK2, hits give low values 1.01 | locus YMR231W, strain pep5, hits give low values 1.02 | locus YNL071W, strain lat1, hits give low values 1.02 | [6] 0.951 | locus YNL209W, strain ssb2, hits give low values 1.02 | locus YNL248C, strain rpa49, hits give low values 1.01 | locus YNL322C, strain KRE1 (second series), hits give low values 1.01 | locus YNR049C, strain mso1, hits give low values 1.01 | locus YOR001W, strain rrp6, hits give low values 1.02 | locus YOR070C, strain gyp1, hits give low values 1.02 | locus YOR080W, strain dia2, hits give low values 1.01 | locus YOR083W, strain WHI5, hits give low values 1.01 | locus YOR106W, strain vam3, hits give low values 1.02 | [7] 1.01 | locus YOR265W, strain rbl2, hits give low values 1.01 | locus YOR270C, strain vph1, hits give low values 1.05 | locus YOR290C, strain snf2, hits give low values 1.03 | locus YPL051W, strain arl3, hits give low values 1.01 | locus YPL078C, strain atp4, hits give low values 1.01 | locus YPL106C, strain sse1, hits give low values 1.04 | locus YPL240C, strain hsp82, hits give low values 1.02 | [8] 0.997

O=C(NCC1COc2ccccc2O1)c1ccc(Cl)cc1 (stereo unspecified)
active: locus YER133W, strain GLC7, hits give low values 0.463 | locus YFR019W, strain FAB1, hits give low values 0.745 | [1] 0.638 | locus YJR066W, strain TOR1 (second series), hits give low values 0.561 | locus YKL203C, strain TOR2, hits give low values 0.708 | locus YPL031C, strain PHO85, hits give low values 0.662 | locus YPL153C, strain RAD53, hits give low values 0.649
inactive: locus YAR019C, strain CDC15, hits give low values 0.956 | locus YBL105C, strain PKC1, hits give low values 0.952 | locus YBR135W, strain CKS1, hits give low values 0.935 | locus YBR136W, strain MEC1, hits give low values 0.957 | locus YBR160W, strain CDC28, hits give low values 0.959 | locus YDL017W, strain CDC7, hits give low values 0.944 | locus YDL028C, strain MPS1, hits give low values 0.951 | locus YDL101C, strain DUN1, hits give low values 0.98 | locus YDL108W, strain KIN28, hits give low values 0.951 | locus YDL132W, strain cdc53, hits give low values 0.936 | locus YDL214C, strain PRR2, hits give low values 0.837 | locus YDR052C, strain DBF4, hits give low values 0.973 | locus YDR054C, strain cdc34, hits give low values 0.933 | locus YDR226W, strain ADK1, hits give low values 0.949 | locus YDR477W, strain SNF1, hits give low values 0.734 | locus YER123W, strain YCK3, hits give low values 0.75 | locus YFL009W, strain cdc4, hits give low values 0.942 | locus YFL029C, strain CAK1, hits give low values 0.933 | locus YFR003C, strain YPI1, hits give low values 0.956 | locus YFR028C, strain CDC14, hits give low values 0.942 | locus YGR040W, strain KSS1, hits give low values 0.692 | locus YGR052W, strain FMP48, hits give low values 0.899 | locus YGR092W, strain DBF2, hits give low values 0.753 | [2] 0.759 | locus YHR082C, strain KSP1, hits give low values 0.88 | locus YHR205W, strain SCH9, hits give low values 0.901 | locus YIL147C, strain SLN1, hits give low values 0.929 | [3] 0.586 | locus YJL128C, strain PBS2, hits give low values 0.948 | locus YJL157C, strain FAR1, hits give low values 0.84 | locus YJR016C, strain ILV3, hits give low values 0.936 | [4] 0.714 | locus YKL048C, strain ELM1, hits give low values 0.895 | locus YKL067W, strain YNK1, hits give low values 0.842 | locus YKL101W, strain HSL1, hits give low values 0.92 | locus YKL193C, strain SDS22, hits give low values 0.933 | [5] 0.935 | locus YLR133W, strain CKI1, hits give low values 0.88 | locus YLR403W, strain SFP1, hits give low values 0.699 | locus YML070W, strain DAK1, hits give low values 0.827 | locus YMR001C, strain CDC5, hits give low values 0.896 | locus YMR205C, strain PFK2 (second series), hits give low values 0.82 | locus YMR277W, strain FCP1, hits give low values 0.923 | locus YNL006W, strain LST8, hits give low values 0.929 | locus YNL020C, strain ARK1, hits give low values 0.86 | locus YNL161W, strain CBK1, hits give low values 0.958 | [6] 0.796 | locus YNL207W, strain RIO2, hits give low values 0.91 | locus YNL222W, strain SSU72, hits give low values 0.948 | locus YNL307C, strain MCK1 (second series), hits give low values 0.872 | locus YOL078W, strain AVO1, hits give low values 0.93 | locus YOL136C, strain PFK27, hits give low values 0.802 | locus YOR061W, strain CKA2, hits give low values 0.886 | locus YOR119C, strain RIO1, hits give low values 0.723 | [7] 0.771 | locus YOR329C, strain SCD5, hits give low values 0.938 | locus YPL204W, strain HRR25, hits give low values 0.682 | locus YPL209C, strain IPL1, hits give low values 0.952 | [8] 0.867 | locus YPR025C, strain CCL1, hits give low values 0.951 | locus YPR106W, strain ISR1, hits give low values 0.968 | locus YPR111W, strain DBF20, hits give low values 0.962 | strain NNK1, hits give low values 0.958 | strain TSCII, hits give low values 0.92
